This is a sample that favours compounds with a hit; in the whole collection about 21% have one here.
Pf growth 96h – Primary qHTS for delayed death inhibitors of the malarial parasite plastid, 96 hour incubation | P. falciparum luciferase reporter growth, 96 h | Potency, µM (series often up to 28.7 µM), for inactives: top-dose activity change, negative = inhibition, hits mostly inhibitors | actives 6.9% (n = 320,000) | AID 504834, 2011; active = well fitted inhibition curve with a large enough effect; inconclusive = small, poorly fitted or top-dose-only effect, or another doubt; inactive = no such curve, though single readings can be large or run the other way; note: potency is the fitted concentration of half-maximal effect; % is set by controls: 0 for no effect and ±100 for the full control effect
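P. falciparum expressing integrated firefly luciferase grown in erythrocytes (2% hematocrit, 0.05% parasitemia final) with compounds for 96 hours at 37 C, 5% CO2. Growth inhibition read as loss of luminescence after adding luciferase detection reagent.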
CHX counter – Cycloheximide Counterscreen for Small Molecule Inhibitors of Shiga Toxin; actives 12% (n = 300,000); cell reporter, cycloheximide protein synthesis inhibition counterscreen; max response, %; in the data active = max response mostly above about 13%, no sharp cut-off; inactive = mostly below about 14%; note: read at 38.3 µM for the half of the compounds with a filed dose; 0% is about no effect
NS1 inh – qHTS Assay for Inhibitors of Influenza NS1 Protein Function; Potency, µM (series often up to 46.1 µM), for the others: at the highest dose activity, positive = more growth; actives 0.4% (n = 270,000); note: potency is the fitted concentration of half-maximal effect; actives are rising curves; nearly all actives have a fitted effect of over 50% in size
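OD600 was taken as the measure of yeast growth restored by compound in an NS1-expressing S. cerevisiae strain. Cells had been washed out of glucose medium and diluted 1:100 into galactose -URA medium, pH 6.0.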
Pf growth 48h – Primary qHTS for delayed death inhibitors of the malarial parasite plastid, 48 hour incubation; P. falciparum luciferase growth in erythrocytes, 48 h; Potency, µM (doses to about 28.7 µM), for inactives: at the top dose activity change, negative = inhibition, actives largely listed as inhibitors; actives 5.9% (n = 310,000); active = well fitted inhibition curve with a large enough effect; inconclusive = small, poorly fitted or top-dose-only effect, or another doubt; inactive = no such curve, though single readings can be large or run the other way; note: potency is the fitted concentration of half-maximal effect; % is set by controls: 0 for no effect and ±100 for the full control effect
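A one-generation exposure of luciferase-tagged malaria parasites in RPMI 1640/Albumax erythrocyte culture, 37 C and 5% CO2. Inhibition is inferred from decreased luminescence after adding detection reagent.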
SARS PLpro yeast – qHTS of Yeast-based Assay for SARS-CoV PLP; Potency, µM (doses to about 32.9 µM), for the others: at the top dose activity, positive = growth rescue, most hits filed as activators; actives 0.19% (n = 330,000); S. cerevisiae expressing SARS-CoV PLpro, growth rescue; note: potency is the fitted concentration of half-maximal effect; 0% is about no effect; nearly all actives have a fitted effect of over 55% in size
Shiga toxin inh – A qHTS for Small Molecule Inhibitors of Shiga Toxin; actives 9.2% (n = 290,000); Vero cells, Shiga toxin protein synthesis inhibition reporter; inhibition, % at 38.7 µM; in the data active = inhibition mostly above about 28%, no sharp cut-off; inactive = mostly below about 43%; note: 0% is about no effect
NS1 inh valid – Assay for Inhibitors of Influenza NS1 Protein Function: Hit Validation | shares compounds with NS1 inh | influenza NS1 function cell assay, 15-point titration | activity change, negative = inhibition, % at 32.9 µM | 1,400 tested, under 10 active | AID 492980, 2010; note: 0% is about no effect
The depositor's hits bear a star. Unless noted, calls come from the whole dose curve.

What do the screens show for `Cc1cc(O)c(-c2cc(C(=O)NCc3ccc4c(c3)OCO4)[nH]n2)cc1C`?
Pf growth 96h: inconclusive; CHX counter: 2; NS1 inh: 8%; Pf growth 48h: 0%; SARS PLpro yeast: -4%; Shiga toxin inh: 84

What do the screens show for `Cc1cc(/C=C2/NC(=O)NC2=O)c(C)n1-c1ccc(C#N)cc1`?
Pf growth 96h: inconclusive; CHX counter: 3; Pf growth 48h: -8%; SARS PLpro yeast: 1%; Shiga toxin inh: 19

How did Cc1c(NC(=O)OCCNC(=O)COc2ccc(Cl)cc2Cl)sc(=S)n1C do in these assays?
Pf growth 96h: inconclusive; CHX counter: 2; NS1 inh: inconclusive; Pf growth 48h: -16%; SARS PLpro yeast: -12%; Shiga toxin inh: -9; NS1 inh valid: 15

What do the screens show for `Cc1ccc(NS(=O)(=O)c2ccc(C(=O)NCc3ccc(S(N)(=O)=O)cc3)cc2)cc1`?
SARS PLpro yeast: 1%

Results for CCCN(CCC)C1=N/C(=C\c2ccco2)C(=O)N1c1ccccc1 ?
Pf growth 96h: -15%; CHX counter: 14; NS1 inh: 1.1µM*; SARS PLpro yeast: 0%; Shiga toxin inh: -5; NS1 inh valid: 0

Results for CCN1CCCC1CN(Cc1cc2cc(C)ccc2[nH]c1=O)C(=O)Nc1ccccc1OC (stereo not drawn) ?
Pf growth 96h: inconclusive; CHX counter: 2; NS1 inh: 11µM*; Pf growth 48h: inconclusive; SARS PLpro yeast: 5%; Shiga toxin inh: -17; NS1 inh valid: -6

Results for O=C(CN1C(=O)CCC1=O)Nc1nc(-c2cccs2)cs1 ?
Pf growth 96h: 3%; CHX counter: 1; NS1 inh: -1%; Pf growth 48h: 14%; SARS PLpro yeast: 4%; Shiga toxin inh: 14

What do the screens show for `COc1ccc2[nH]c(=O)c(CN(Cc3ccco3)Cc3nnnn3Cc3ccccc3)cc2c1`?
CHX counter: 4; NS1 inh: 13µM*; Pf growth 48h: inconclusive; SARS PLpro yeast: 10%; Shiga toxin inh: 4; NS1 inh valid: 12

Results for Cc1ccc(C)c(N2N=C(C(=O)OCc3nnc(-c4ccccc4)o3)CCC2=O)c1 ?
Pf growth 96h: 16%; Pf growth 48h: -3%; SARS PLpro yeast: 2%

Results for O=C(CSc1nnc(NC(=O)c2ccco2)s1)NC1CCCC1 ?
Pf growth 96h: inconclusive; CHX counter: 1; NS1 inh: 0%; Pf growth 48h: inconclusive; SARS PLpro yeast: -6%; Shiga toxin inh: 1

Results for Cc1ccc(-c2cc(N)n(Cc3ccc(Cl)cc3)n2)cc1 ?
Pf growth 96h: inconclusive; CHX counter: 22; NS1 inh: 5µM*; Pf growth 48h: 53%; SARS PLpro yeast: -6%; Shiga toxin inh: 33; NS1 inh valid: 1

Results for COc1cccc(/C(C)=N/Nc2ccc(S(=O)(=O)N3CCCCC3)cn2)c1 ?
Pf growth 96h: inconclusive; Pf growth 48h: inconclusive; SARS PLpro yeast: -11%

What do the screens show for `O=C(NCc1ccco1)C1CCCN(S(=O)(=O)c2ccc(-n3cnnn3)cc2)C1` (stereo not drawn)?
Pf growth 96h: inconclusive; CHX counter: 7; NS1 inh: 4µM*; Pf growth 48h: -16%; SARS PLpro yeast: 1%; Shiga toxin inh: -9; NS1 inh valid: 23
